# Reference: PubChem BioAssay (NCATS)
# Results filed as inconclusive are left out. A number with no mark means an inactive call. The call rests on the fitted dose curve; in most records, active means well fitted cell-killing curve with a large enough effect; inconclusive means small, poorly fitted or top-dose-only effect, or effect the other way; inactive means flat fitted curve, though single readings scatter.
# Tested on: OV90
# Test: Primary qHTS to identify gynecologic anti-cancer compounds using libraries of approved drugs and bioactive compounds (AID 1345084); further: nearly all actives have a fitted effect of over 55% in size
# Details: Gynecologic cancer cell panel viability, ATPlite luminescence, 48 h; series mostly up to 57.5 µM; activity change, negative = cytotoxicity: at the top concentration
# Procedure, shortened: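 Measured: luminescence after ATPlite addition (15 min, RT). Exposure: 48 h, 37 C, 5% CO2.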
# On the % scale 0 is the no-effect control and ±100 the full control effect.
row,SMILES,"activity change, negative = cytotoxicity"
1,O=C(C[C@@H]1C(C(=O)O)=CO[C@@H](O[C@@H]2O[C@H](CO)[C@@H](O)[C@H](O)[C@H]2O)/C1=C\CO)OCCc1ccc(O)cc1,-7.69% [at 25.3 µM]
2,COC(=O)[C@H](O)[C@H]1C(C)(C)[C@H](OC(C)=O)[C@@]2(O)C(=O)[C@]1(C)C1CC[C@]3(C)C(CC(=O)O[C@H]3c3ccoc3)[C@]13O[C@@H]32 (stereo partly drawn),3.04% [at 25.3 µM]
3,CC(=O)c1c(C)cccc1O[C@@H]1O[C@H](CO)[C@@H](O)[C@H](O)[C@H]1O,-4.64% [at 38.5 µM]
4,C/C=C(\C)C(=O)OC1CC2C(CC=C3CC(OC4CC(OC)C(OC5CC(OC)C(OC6CC(OC)C(OC7CC(OC)C(OC8CC(OC)C(OC9OC(CO)C(O)C(O)C9O)C(C)O8)C(C)O7)C(C)O6)C(C)O5)C(C)O4)CCC32C)C2(O)CCC(C(C)=O)C12C (stereo not drawn),-1.21% [at 6.55 µM]
5,COc1ccc2[nH]c(S(=O)Cc3ncc(C)c(OC)c3C)nc2c1 (stereo not drawn),8.33%
6,COc1cc(C)c(C(=O)OC2C(C)OC(OC3CCC(C)C4C3C=C(C)C3/C(C)=C\CC/C(C)=C/C5(C)C=C(C(=O)O)C(C)CC56OC(=O)/C(=C(\O)C34C)C6=O)C(O)C2O)c(OC)c1 (stereo not drawn),2.6% [at 11.6 µM]
7,COc1ccc(/C=C/C(=O)O[C@@H]2[C@@H](O[C@@H]3O[C@H](CO)[C@@H](O)[C@H](O)[C@H]3O)[C@@H](O)[C@H](O[C@H]3C4C=CO[C@@H](O[C@@H]5O[C@H](CO)[C@@H](O)[C@H](O)[C@H]5O)C4[C@@]4(CO)O[C@@H]34)O[C@H]2C)cc1 (stereo partly drawn),9.16% [at 11.6 µM]
8,CC(C)C1NC(=O)C(CC2(O)c3ccccc3N3C(=O)C(Cc4ccccc4)NC32)NC1=O (stereo not drawn),5.36% [at 25.3 µM]
